# Measurements reported in the supplement of paper PMC13380429.
# Unmarked numbers belong to inactive results.
# System: Vero E6 infected with SARS-CoV-2
# Test: inhibition of SARS-CoV-2 cytopathic effect; higher = more antiviral protection, active = above 15
# Conditions: 48 h
SMILES,inhibition of SARS-CoV-2 cytopathic effect (1 nM),inhibition of SARS-CoV-2 cytopathic effect (8.33 nM),inhibition of SARS-CoV-2 cytopathic effect (100 nM),inhibition of SARS-CoV-2 cytopathic effect (833.33 nM),inhibition of SARS-CoV-2 cytopathic effect (10000 nM)
Oc1ccc([C@H]2COc3cc(O)ccc3C2)cc1 [equol],-2.73%,-1.03%,-2.88%,3.83%,0.31%
Oc1ccc2ccccc2c1 [beta-naphthol],-0.51%,-1.33%,2.24%,5.34%,2.59%
O=C(O)CSCC(=O)NC1CCSC1=O (stereo not given) [erdosteine],1.03%,2.17%,1.67%,-2.61%,1.6%
NC(=O)CN1CCCC1=O [piracetam],0.23%,-1.52%,3.28%,-1.35%,-0.57%
CC(C)Cn1cnc2c(N)nc3ccccc3c21 [imiquimod],1.22%,1.42%,-0.63%,2.38%,0.63%
O=C(O)c1ccccc1C(=O)Nc1ccc(-c2ccccc2)cc1 [kartogenin],3.34%,2.53%,0.87%,1.12%,1.02%
O=C(OOC(=O)c1ccccc1)c1ccccc1 [benzoyl-peroxide],2.98%,2.38%,-1.92%,-1.86%,-0.05%
OCCn1cc(-c2ccc3c(c2)CC/C3=N\O)c(-c2ccncc2)n1,8.04%,9.39%,8.46%,10.2%,8.08%
CC(C)CNc1nc(-c2cccc3ncccc23)cn2c(-c3ccc(C(=O)NC4CC4)cc3)cnc12,-3.61%,-1.58%,1.09%,-6.07%,-3.69%
COc1ccc(CC(C)NCC(O)c2ccc(O)c(NC=O)c2)cc1 (stereo not given) [formoterol],0.12%,2.33%,1.69%,0.54%,10.8%
C[C@@H]1COC(Nc2ccc3ncnc(Nc4ccc(OCc5nccs5)c(Cl)c4)c3c2)=N1,2.68%,1.86%,-0.65%,-3.55%,-4.19%
C#Cc1cccc(Nc2ncnc3cc(OC)c(OCCCCCCC(=O)NO)cc23)c1,1.1%,5.38%,-0.94%,-6.89%,-28%
O=C(NC[C@H](O)CO)c1ccncc1Nc1ccc(I)cc1F,-1.62%,-4.02%,-9.84%,-13.5%,-14.7%
CC(=O)NCCCOc1ccc(C(=O)N2CCC(N3C(=O)CCc4ccccc43)CC2)cc1,2.92%,-2.2%,0.95%,1.64%,3.15%
COC(=O)Nc1nc2cc(C(=O)c3ccc(F)cc3)ccc2[nH]1 [flubendazole],-1.07%,0.53%,0.32%,0.07%,-2.34%
CC(=O)N[C@@H](Cc1ccc(O)cc1)C(=O)O [N-acetyl-tyrosine],-0.05%,1.2%,0.23%,2.56%,4.82%
Cn1nc(C(C)(C)C)cc1C(=O)N[C@@H](Cc1cccc(Cl)c1)C(=O)NCC#N [cathepsin-inhibitor-1],0.51%,1.86%,-0.47%,-5.37%,-1.36%
Cc1cccc(/C=N/Nc2cc(N3CCOCC3)n3nc(-c4ccncc4)cc3n2)c1,1.37%,4.2%,27.3% (active),19% (active),13.2%
CC(=O)OCC(CCn1cnc2cnc(N)nc21)COC(C)=O [famciclovir],-0.42%,-2.15%,-3.04%,-0.25%,-2.48%
CCCN(CCC)[C@H]1CCc2ccc(O)cc2C1 [7-hydroxy-DPAT],0.73%,2.39%,0.54%,-0.29%,0.48%
